# Among all 300,000 compounds or so, about 3,200 (1.1%) were called active. Many of the other results were omitted from the sample, so actives are more common in it than they were. Values without a mark were called inactive.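 How the source made its calls: active means inhibition above the campaign mean inhibition plus 3 SD (cut at about 35% in these data); inactive means the rest.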
# Molecular target: Glutathione S-transferase omega-1 (Homo sapiens) (UniProt P78417)
# Experiment: inhibitors of recombinant GSTO1, primary screen, counter-screen for RBBP9 inhibitor project, biochemical, fluorescence polarization (AID 1974);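 further: 0% = GSTO1-1 with DMSO and 100% = wells lacking GSTO1-1 enzyme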
# Details: recombinant GSTO1, activity-based probe fluorescence polarization; at 5.96 µM; hits give high values
# Glutathione S-transferase omega-1 (Homo sapiens), sequence (P78417 whole entry, looked up): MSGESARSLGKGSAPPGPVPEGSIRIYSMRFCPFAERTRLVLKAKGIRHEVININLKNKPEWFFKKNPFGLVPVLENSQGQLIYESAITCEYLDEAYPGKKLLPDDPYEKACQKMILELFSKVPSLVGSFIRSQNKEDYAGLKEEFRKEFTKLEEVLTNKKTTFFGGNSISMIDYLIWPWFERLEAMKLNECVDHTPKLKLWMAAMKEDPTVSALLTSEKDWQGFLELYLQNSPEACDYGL
row,Structure (SMILES),inhibition
1,OCC[C@H]1C[C@H](O)[C@@H](O)[C@]2(CCCCO2)O1,3.4%
2,COc1ccc(OC)c(Nc2nc(-c3ccc(O)c(O)c3)cs2)c1,57.3% (active)
3,COc1ccc(CCNc2cc(N3CCN(C(=O)c4ccccc4OC)CC3)ccc2[N+](=O)[O-])cc1OC,0.42%
4,CCOC(=O)c1c(-c2ccc(C)cc2)csc1/N=C(\C)C1=C(O)c2ccccc2C1=O,7.75%
5,CC1=C/C(=N\OS(=O)(=O)c2ccccc2)C=CC1=O,49.7% (active)
6,CC1(C)CC(=O)c2ccc(O)cc2O1,8.19%
7,CC(OC(=O)CNC(=O)c1cccc(F)c1)C(=O)NC1CCCCC1C (configuration not stated),3.44%
8,O=C(Nc1ccc(S(=O)(=O)N2CCCCC2)cc1)C1CCN(C(=O)c2ccc(F)cc2)CC1,-4.69%
9,O=[N+]([O-])c1ccc(S(=O)(=O)Nc2cccc(-c3ccc(N4CCCC4)nn3)c2)cc1,-8.25%
10,CCOc1ccc(CC(=O)NCCS(=O)(=O)N2CCN(c3ccccc3)CC2)cc1,2.49%
11,CCOc1cc(/C=N/NC(=O)c2cccc(S(=O)(=O)N3CCOCC3)c2)ccc1OCC(=O)N(C)C,5.36%
12,c1coc(-c2nc3nc4ccccc4n3nc2-c2ccco2)c1,47.1% (active)
13,O=C(O)c1cccc(NC(=S)N/N=C/c2c[nH]c3ccccc23)c1,48.7% (active)
14,COCCN1C=C2C(=O)C(C)(OC(=O)C3CCCC3)C(=O)C=C2C=C1c1ccsc1 (configuration not stated),45.6% (active)
15,Cc1cccc(N2CC(C(=O)Nc3ccccc3N3CCCC3)CC2=O)c1C (configuration not stated),-3.75%
16,Cn1c(-c2ccco2)nc2cc3ccccc3cc21,1.91%
17,CC(=O)c1c(C)[nH]c(C(=O)N2CCN(S(=O)(=O)c3ccc(F)c(F)c3)CC2)c1C,16.8%
18,CCOC(=O)C(C)N(c1ccccc1Cl)S(C)(=O)=O (configuration not stated),2.86%
19,CC(=O)N(C1=C(Cl)C(=O)c2ccccc2C1=O)c1ccc(C(=O)O)cc1,79.7% (active)
20,CC(C)CC[n+]1ccn(C2=C([O-])c3ccccc3C(=O)/C2=N\S(=O)(=O)c2ccccc2)c1,70.8% (active)
21,O=C(CSc1nc(=O)n2ccccc2n1)Nc1ccc2c(c1)OCCO2,3.74%
22,CCCCn1c(N)c(N(CC(C)C)C(=O)CN(C)S(=O)(=O)c2ccc(F)cc2)c(=O)[nH]c1=O,16.4%

row,Structure (SMILES),inhibition
1,COc1cccc(CC(=O)Nc2nc(-c3ccc(OC)c(OC)c3)cs2)c1,-14.6%
2,CN(CC(=O)Nc1cccc(F)c1)C(=O)C1CSC2(C)CCC(=O)N12 (configuration not stated),-10.9%
3,CC(CCN1CCN=C1N(C)C)c1ccccc1 (configuration not stated),4.27%
4,Cc1csc(NC(=O)NC2(C(F)(F)F)Oc3ccccc3O2)n1,28.1%
5,CCC(c1nnc(SCC(=O)NNC(=O)c2ccccc2)n1Cc1ccccc1)N(C)C (configuration not stated),1.64%
6,O=c1oc2ccccc2cc1-c1csc(Nc2ccc(O)cc2)n1,5.73%
7,CCOC(=O)c1ccc(NC(=O)c2c(N)n(C)c(=O)[nH]c2=O)cc1,-7.15%
8,COc1ccc(NS(=O)(=O)c2ccc(C)c(C(=O)NNC(=O)c3csc(N4CCOCC4)n3)c2)cc1,-5.75%
9,CC(OC(=O)CCC(=O)c1ccccc1)C(=O)Nc1ccc(F)cc1 (configuration not stated),3.4%
10,O=[N+]([O-])c1ccccc1NCc1ccc(Cl)cc1,1.08%
11,Cc1ccc(Cn2c(=N)c(S(=O)(=O)c3ccc(C)cc3)cc3c(=O)n4ccccc4nc32)cc1,1.35%
12,CCCC(=O)Nc1ccc2c(c1)nc(CCNC(=O)c1ccco1)n2C,5.94%
13,CN1CCN(/N=C/c2ccc(-c3ccc([N+](=O)[O-])cc3)o2)CC1,3.62%
14,Cc1c(CC(=O)N2CCN(C(=O)C3COc4ccccc4O3)CC2)c(=O)oc2c(O)c(O)ccc12 (configuration not stated),45.1% (active)
15,COc1ccc(C=Nc2cccc3ncccc23)cc1,6.91%
16,O=C(CCc1[nH]c2ccccc2c1Sc1ccccc1)N(CCO)CCO,3.25%
17,CC(=O)N(Cc1cc(=O)[nH]c2ccccc12)c1ccc(C)cc1C,-13.1%
18,CCOC(=O)c1c(NC(=O)c2ccc(S(=O)(=O)N(C)CC3CCCO3)cc2)sc2c1CC(C)(C)NC2(C)C (configuration not stated),55.4% (active)
19,COc1ccc(C(C(=O)NC2CCCCC2)N(C(=O)c2snc(C(N)=O)c2N)c2ccccc2OC)cc1 (configuration not stated),-5.23%
20,CCOC(=O)N1CCC(NC(=O)COc2cc(=O)n(C)c3ccccc23)CC1,-3.88%
21,NC(=O)C1=C[C@@H](c2ccc3c(c2)OCO3)C[C@@H](OCCCCO)O1,14.6%
22,COc1ccc(S(=O)(=O)N2CCOCC2)cc1NC(=O)COc1ccccc1,13.6%

row,Structure (SMILES),inhibition
1,CC1(C)S[C@@H]2[C@H](N=CN3CCCCCC3)C(=O)N2[C@H]1C(=O)O,1.77%
2,O=C(NCCCN1CCCC1=O)c1ccc(S(=O)(=O)Nc2ccccc2)cc1,0.39%
3,CCN(C(=O)COC(=O)c1cc(NS(=O)(=O)c2ccc(Cl)c([N+](=O)[O-])c2)ccc1O)C1CCCCC1,38.5% (active)
4,O=c1[nH]c(=O)c2nc3ccccc3nc2[nH]1,5.15%
5,CC(=O)CC(CC(=O)NC1CCCCC1)c1ccccc1 (configuration not stated),5.92%
6,O=C(c1cc2cc(Br)cc(Br)c2oc1=O)N1CCOCC1,5.88%
7,COc1ccc2cc(S(=O)(=O)Nc3ccccn3)ccc2c1,2.15%
8,CCC(C)CCN1CCN=C1N(C)C (configuration not stated),0.8%
9,CCCNC(=O)c1onc(CSc2ccc(F)cc2)c1C(=O)NC(C)C,-6.69%
10,Cc1ccc(C(=O)N/N=C/c2cccc3ccccc23)cn1,0.98%
11,CCCc1nc2ccccc2c(=O)n1NC(=O)c1c(O)c2ccccc2[nH]c1=O,5.47%
12,O=c1cc(CCl)nc2scc(-c3ccccc3)n12,85.3% (active)
13,O=C(COC(=O)CNS(=O)(=O)c1ccc(F)c(F)c1F)NC1CCCC1,14.3%
14,CSc1nc2ccccc2c(=O)n1Cc1ccc(F)cc1,-7.17%
15,COc1ccc(OCCCC(=O)OC(C)C(=O)Nc2ccccc2[N+](=O)[O-])cc1 (configuration not stated),-0.91%
16,NNC(=O)c1oc2nc(-c3ccccc3)cc(-c3ccco3)c2c1N,38.1% (active)
17,Cc1onc(C(=O)NN)c1-c1csc(COc2ccccc2)n1,10.4%
18,Cc1oc2c(c1C(=O)N1CCOCC1)C(=O)c1ccccc1C2=O,49% (active)
19,CCOC(=O)[C@H]1[C@H]2COc3ccc(OC)cc3[C@@H]2N2C(=O)c3ccc(F)cc3NC(=O)[C@@]12C,8.55%
20,CC1(C)C/C(=N/Nc2ccc([N+](=O)[O-])cc2[N+](=O)[O-])C(C)(C)O1,-2.6%
21,O=C(CNC(=O)C1COc2ccccc2O1)N/N=C/c1cc(Br)c(O)c(Br)c1 (configuration not stated),-6.29%
22,Cc1ccc2nc(NC(=O)C3CSC4(C)CCC(=O)N34)sc2c1 (configuration not stated),1.93%

row,Structure (SMILES),inhibition
1,COc1ccc(C(CCN(Cc2ccc(OC)c(OC)c2)C(=O)CCl)c2ccccc2)cc1 (configuration not stated),87% (active)
2,O=C(Nc1ccc(S(=O)(=O)Nc2nccs2)cc1)c1cc(=O)[nH]c2ccccc12,-5.17%
3,CCN1C(=O)[C@@H]2[C@@H](c3ccc(-c4ccccc4)cc3)N3CCCC[C@@]3(C(=O)OC)[C@@H]2C1=O,-2.94%
4,CCOC(=O)c1cc(Sc2ccccc2N)cc(C(=O)OCC)n1,8.34%
5,Cc1ccsc1/C=N/NC(=O)Cc1cc(=O)[nH][nH]1,37.2% (active)
6,CCc1noc(C)c1C(=O)N1CCCSC1=Nc1ccccc1OC,-0.08%
7,CN1C(=O)CC(c2ccccc2)C1=O (configuration not stated),7.68%
8,CCOC(=O)c1cc(NC(=O)c2cccnc2)ccn1,11.6%
9,COc1ccc(CCNC(=O)COC(=O)C2CCCCC2)cc1,3.87%
10,CC(C)(C)c1ccc(C(=O)NCCn2c(N)c(C#N)c3nc4ccccc4nc32)cc1,6.36%
11,C/C(CCC(=O)OC[C@H]1O[C@H](C#Cc2ccccc2)C=C[C@@H]1Oc1ccc(C)cc1)=N\OC[C@@H](O)[C@H]1O[C@@H]2OC(C)(C)O[C@@H]2[C@H]1O,3.31%
12,CCCc1nc2ccccc2c(=O)n1/N=C/c1ccc(O)c(O)c1,45.8% (active)
13,Cc1ccnc(NC(=O)CNC(=O)c2ccccc2)c1,-2.68%
14,COc1cc(C(=O)NC2CCN(Cc3ccccc3)CC2)cc(Cl)c1OC(C)C,-0.77%
15,Cc1ccc2nc(NC(=O)CSc3nc(=O)n(CCCN(C)C)c4c3CCC4)sc2c1,-12.3%
16,COC(=O)CCCC1=CC2=CC(=O)C(C)(OC(=O)c3cccs3)C(=O)C2=CN1CC1CC1 (configuration not stated),43.3% (active)
17,Cc1cc(NC(=O)C(C)N2C(=O)c3ccccc3S2(=O)=O)no1 (configuration not stated),12.5%
18,C#CCOCCOCCOCCNc1nc(N2CCN(C(=O)[C@H](CCCCN)n3cc(CCC(=O)O)nn3)CC2)nc(N2CCN(C(=O)[C@H](CCCCN)n3cc(CC(C)O)nn3)CC2)n1 (some centres not stated),5.45%
19,CCOc1ccc(C(C)=O)cc1COC(=O)CN1C(=O)NC2(CCCC2)C1=O,10.1%
20,Brc1ccc(CSc2ccc(-c3ccco3)nn2)cc1,-3.33%
21,Cc1c(C)n2c(SCC(=O)N3CCCC3)nnc2[nH]c1=O,4.38%

# Source: PubChem BioAssay AID1974 (The Scripps Research Institute Molecular Screening Center, 2009)
